Records with an inconclusive call do not appear. Activity calls are given as the source filed them. Calls come from the whole dose curve; as a rule, active = well fitted activation curve with a large enough effect in the repeat runs; inconclusive = weak or mixed curves; inactive = no such curve, though single readings can be large or run the other way.
molecular target: Aryl hydrocarbon receptor (Homo sapiens) (UniProt P35869); assay: qHTS assay to identify small molecule that activate the aryl hydrocarbon receptor (AhR) signaling pathway (AID 743085); settings: HepG2 AhR-luc (HG2L7.5c1), luciferase, 24 h; series mostly up to 70.3 µM; activation: at the top concentration; note: nearly all actives have a fitted effect of over 15% in size;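 for activation: HG2L7.5c1 human HepG2 liver cells with stably integrated DRE-driven firefly reporter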
Sequence (P35869 whole entry, looked up): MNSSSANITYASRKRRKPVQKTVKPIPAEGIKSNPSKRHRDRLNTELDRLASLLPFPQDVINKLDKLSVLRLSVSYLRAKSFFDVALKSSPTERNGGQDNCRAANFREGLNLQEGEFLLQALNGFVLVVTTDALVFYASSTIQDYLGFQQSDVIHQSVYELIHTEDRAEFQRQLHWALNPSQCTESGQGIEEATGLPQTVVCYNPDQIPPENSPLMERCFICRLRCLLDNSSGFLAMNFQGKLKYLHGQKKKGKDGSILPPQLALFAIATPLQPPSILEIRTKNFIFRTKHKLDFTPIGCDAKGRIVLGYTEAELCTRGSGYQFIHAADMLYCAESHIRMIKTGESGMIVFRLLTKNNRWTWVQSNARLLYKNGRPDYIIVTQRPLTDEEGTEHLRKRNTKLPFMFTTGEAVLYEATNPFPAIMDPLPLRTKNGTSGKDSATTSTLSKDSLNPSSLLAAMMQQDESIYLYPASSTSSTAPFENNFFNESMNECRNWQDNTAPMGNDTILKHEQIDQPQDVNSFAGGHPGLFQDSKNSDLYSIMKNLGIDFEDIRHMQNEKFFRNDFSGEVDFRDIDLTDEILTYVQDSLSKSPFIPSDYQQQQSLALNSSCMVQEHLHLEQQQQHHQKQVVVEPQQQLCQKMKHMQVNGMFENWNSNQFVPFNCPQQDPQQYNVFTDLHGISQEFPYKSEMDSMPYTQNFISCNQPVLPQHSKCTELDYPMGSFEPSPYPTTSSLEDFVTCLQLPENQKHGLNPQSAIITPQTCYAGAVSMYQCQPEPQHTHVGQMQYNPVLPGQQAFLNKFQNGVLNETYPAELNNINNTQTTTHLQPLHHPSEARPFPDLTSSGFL
Excerpt: U.S. Tox21 Program National Center for Advancing Translational Sciences [NCATS] NIH Chemical Genomics Center [NCGC] U.S. Environmental Protection Agency [EPA] National Institutes of Environmental Health Sciences [NIEHS] National Toxicology Program [NTP] U.S. Food and Drug Administration [FDA] Tox21 Assay overview: The Aryl hydrocarbon Receptor (AhR), a member of the family of basic helix-loop-helix transcription factors, is crucial to adaptive responses to environmental changes. AhR mediates cellular responses to environmental pollutants such as aromatic hydrocarbons through induction of phase I and II enzymes but also interacts with other nuclear receptor signaling pathways. A cell based HepG2-AhR-luc assay (HG2L7.5c1 cell line, developed by Dr. Michael S. Denison, University of California at Davis, was used to assess the activation of AhR. HepG2 (human hepatocellular carcinoma) cells were stably transfected with an Ah receptor-responsive firefly luciferase reporter gene plasmid containing 20 dioxin responsive elements and luciferase reporter gene. Increased luciferase activity can be used to identify the compounds that induce AhR activation.
Tox21 Assay Protocol Summary: 4000 cells in 5 uL/well were dispensed into white wall/solid bottom 1536-well plates using a Multidrop Combi (Thermo Fisher Scientific Inc., Waltham, MA) dispenser. After the assay plates were incubated at 37C for 5 h, 23 nL of compound or DMSO vehicle was transferred to the assay plates by a pintool station (Kalypsys, San Diego, CA). The plates were incubated at 37C for 24 hr. After 1 ul/well of CellTiter-Fluor reagent (Promega, Madison, WI) was added into the assay plates using a Flying Reagent Dispenser (FRD) (Aurora Discovery, CA), the assay plates were incubated at 37C for 30 min. The fluorescence intensity in the plates was measured using a ViewLux plate reader (PerkinElmer, Shelton, CT), followed by the addition of 4 uL of ONE-Glo Luciferase Assay reagent (Promega) using an FRD (Aurora Discovery). After the assay plates were incubated at room temperature for 30 min, luminescence intensity was measured using a ViewLux plate reader (Perkin Elmer).
% is set by controls: 0 for no effect and ±100 for the full control effect; potency is the fitted concentration of half-maximal effect.

SMILES | activation | Potency
CCCCCCCCCCOS(=O)(=O)O | -0.142% (inactive) | 
COc1cc2ncnc(Nc3ccc(F)c(Cl)c3)c2cc1OCCCN1CCOCC1 |  | 15 µM (active)
O=C(CCCCCCC(=O)Nc1ccccc1)NO |  | inactive
OCC1CC=CCC1 (stereo not given) | 0.641% (inactive) | 
COCc1c(C(C)C)nc(C(C)C)c(/C=C/[C@@H](O)C[C@@H](O)CC(=O)O)c1-c1ccc(F)cc1 | 3.38% (inactive) | 
C[Si]1(C)O[Si](C)(C)O[Si](C)(C)O1 | -0.43% (inactive) | 
CCCOC(=O)c1ccc(C(=O)OCCC)nc1 | 4.07% (inactive) | 
CC(COc1ccc(C(C)(C)C)cc1)OS(=O)OCCCl (stereo not given) | 1.39% [at 95 µM] (inactive) | 
CCCCCCCC/C=C\CCCCCCCC(=O)OC(CO)CO | 2.47% (inactive) | 
CCOC(=O)CC(=O)C(=O)OCC | -1.95% (inactive) | 
O=C(c1ccc(O)cc1)c1ccc(Cl)cc1 | 6.49% [at 95 µM] (inactive) | 
CSc1ccc(Oc2ccc(S(N)(=O)=O)cc2CN(C)C)cc1C | 1.56% (inactive) | 
CNC(=O)N(c1ccccc1)c1ccccc1 | -1.85% [at 95 µM] (inactive) | 
CCN(Cc1cccc(S(=O)(=O)O)c1)c1ccc(C(=C2C=CC(=[N+](CC)Cc3cccc(S(=O)(=O)[O-])c3)C=C2)c2ccccc2)cc1 | -1.27% (inactive) | 
COc1cc2c(cc1OC)-c1cc(=Nc3c(C)cc(C)cc3C)n(C)c(=O)n1CC2 |  | 1.33 µM (active)
CCOC(=O)[C@@H](C)Oc1ccc(Oc2nc3ccc(Cl)cc3o2)cc1 | 3.8% (inactive) | 
O=C(CCCCCCCCC#CI)Oc1ccccc1 | -3.19% (inactive) | 
CC(C)CCCCCOC(=O)CCCCC(=O)OCCCCCC(C)C | -0.224% (inactive) | 
CN1C(=O)CC(C)(c2ccccc2)C1=O (stereo not given) | 5.13% (inactive) | 
CC1CC(O)CC(C)(C)C1 (stereo not given) |  | inactive

SMILES | activation | Potency
C=CC(C)=CCC=C(C)C | -0.546% (inactive) | 
CCC(=O)Oc1ccc(/C(CC)=C(\CC)c2ccc(OC(=O)CC)cc2)cc1 | -0.553% (inactive) | 
[O]=[Bi] | -0.231% [at 8.47 µM] (inactive) | 
CC(C)(CCl)c1ccccc1 | -0.377% (inactive) | 
CN1CCN(CCCN2c3ccccc3Sc3ccc(S(=O)(=O)N(C)C)cc32)CC1 | -0.54% [at 32.5 µM] (inactive) | 
CC(N)CN (stereo not given) | 0.501% [at 95 µM] (inactive) | 
CC1=C(/C=C/C(C)=C\C=C\C(C)=C\C(=O)O)C(C)(C)CCC1 | 1.46% (inactive) | 
Cc1ccc(/C=N/n2c(-c3ccccc3)csc2=S)cc1 |  | 10.6 µM (active)
CCn1nc(C)c2c1C(=O)NCC(c1ccc(O)cc1)=N2 |  | 24.3 µM (active)
COCCOC(=O)C1=C(C)NC(C)=C(C(=O)OC/C=C/c2ccccc2)C1c1cccc([N+](=O)[O-])c1 (stereo not given) |  | 0.944 µM (active)
CCOc1cc(N)c(Cl)cc1C(=O)NCC1CN(Cc2ccc(F)cc2)CCO1 (stereo not given) |  | 0.266 µM (active)
C[N+](C)(C)CCOC(N)=O | -1.1% (inactive) | 
CC(=O)[C@H]1CC[C@H]2[C@@H]3C[C@H](C)C4=CC(=O)CC[C@]4(C)[C@H]3[C@@H](O)C[C@]12C | 4.23% [at 32.5 µM] (inactive) | 
CC1CN(c2cc3c(cc2F)c(=O)c(C(=O)O)cn3-c2ccc(F)cc2F)CCN1 (stereo not given) | 2.54% (inactive) | 
CO[Si](C)(OC)OC | -0.119% (inactive) | 
C(=C\c1ccccc1)/CN1CCN(C(c2ccccc2)c2ccccc2)CC1 | -0.0694% [at 32.5 µM] (inactive) | 
CCCCN(CCCC)C(=S)SSC(=S)N(CCCC)CCCC | 0.423% (inactive) | 
O=C(O)c1snc(Cl)c1Cl |  | 61.1 µM (active)
CCC1(C)CC(=O)NC1=O (stereo not given) | -0.0995% (inactive) | 
CCCCC(CC)C(=O)OCCOCCOCCOCCOC(=O)C(CC)CCCC (stereo not given) | 3.8% (inactive) | 

From PubChem BioAssay (Tox21)
